About 3,000 (0.83%) of roughly 360,000 compounds were called active. This excerpt belongs to a sample that is enriched for actives. Unmarked numbers belong to inactive results. Cut-off read from the data, not from the text of the source: active = inhibition above about 38%; inactive = the rest.
Target: G-protein coupled receptor 183 (Homo sapiens) (UniProt P32249)
Assay: blockers of oxysterol-driven EBI2 arrestin signaling – cell-based, luminescence, 7a,25-OHC stimulation, uHTS, primary screen (AID 651636);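 note: enzyme fragment complementation signal reports receptor beta-arrestin coupling in cells; 0% = agonist plus DMSO wells and 100% = wells without agonist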
Settings: EBI2 beta-arrestin recruitment, 7a,25-OHC stimulated, at 5 µM, hits give high values

Chain of G-protein coupled receptor 183 (Homo sapiens) (P32249 whole entry, looked up, the tested form may be a part): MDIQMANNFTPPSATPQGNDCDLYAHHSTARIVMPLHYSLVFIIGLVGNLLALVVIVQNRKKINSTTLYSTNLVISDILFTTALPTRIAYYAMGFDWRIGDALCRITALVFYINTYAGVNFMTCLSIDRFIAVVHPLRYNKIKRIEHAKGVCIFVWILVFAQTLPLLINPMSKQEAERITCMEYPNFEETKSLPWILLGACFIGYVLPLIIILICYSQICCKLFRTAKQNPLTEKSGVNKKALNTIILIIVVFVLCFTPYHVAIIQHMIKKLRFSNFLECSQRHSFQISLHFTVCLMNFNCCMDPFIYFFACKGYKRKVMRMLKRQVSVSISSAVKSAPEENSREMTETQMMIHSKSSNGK

Row | SMILES | inhibition
1 | O=C(O)C1CC=CCC1C(=O)NCCc1ccccc1 (stereo not drawn) | -5.64%
2 | Cc1[nH]nc(SCC(=O)NCC(C)C)c1[N+](=O)[O-] | -0.06%
3 | O=C(COc1ccc(Cl)cc1[N+](=O)[O-])N1CCCCC1 | 5.52%
4 | COc1ccc(N(CC(=O)Nc2cc(OC)ccc2OC)S(=O)(=O)c2c(C)noc2C)cc1 | 65.5% (active)
5 | Clc1ccc(-c2cc(C3CCNCC3)[nH]n2)c(Cl)c1 | 0.184%
6 | COC(=O)CNC(=O)C(CCSC)NC(C)=O (stereo not drawn) | 5.29%
7 | CN(CC(=O)Nc1ccc(OC(F)F)cc1)S(=O)(=O)/C=C/c1ccccc1 | 1.52%
8 | O=C(/C=C/c1cccc([N+](=O)[O-])c1)N1CCN(Cc2ccccc2)CC1 | 53.3% (active)
9 | CC(C)Cn1c(N2CCN(C(=O)/C=C/c3ccccc3)CC2)nc2ccccc21 | 59.1% (active)
10 | COc1ccccc1-n1c(=S)[nH]c2c(sc(=S)n2-c2ccc(C)cc2C)c1=O | 0.762%
11 | COc1ccc(OC)c(/C=C/C(=O)c2ccc3c(c2)OCO3)c1 | 8.22%
12 | CCOc1cc(-c2noc(CCC(=O)N3CCOCC3)n2)ccc1OC | -2.72%
13 | O=C(CN1C(=O)NC2(CCCCC2)C1=O)N1CCN(C(=O)c2cccs2)CC1 | -15.2%
14 | Cc1nc(-c2ccccc2)sc1C(=O)/C=C/c1ccccc1 | 55.4% (active)
15 | CCCCn1nnnc1C(c1cc2ccccc2o1)N(C)Cc1ccc(Cl)c(Cl)c1 (stereo not drawn) | 15.8%
16 | CCS(=O)(=O)N1CCN(C(=O)c2cccs2)CC1 | -10.3%
17 | COc1ccccc1N1CCN(C(=O)c2cc(-c3ccc(Br)cc3)on2)CC1 | 50% (active)
18 | CCN(CCCNC(=O)CSc1cc(=O)n(C)c2cc(Cl)ccc12)Cc1ccccc1 | 8.14%
19 | Nc1nc(SCC(=O)N2CCN(S(=O)(=O)c3ccc(Cl)cc3)CC2)n[nH]1 | -6.16%
20 | CN(C)C(CNC(=O)Cc1ccc([N+](=O)[O-])cc1)c1ccccc1 (stereo not drawn) | -5.83%
21 | CCOc1ccc(CCN2C(=S)N([C@@H](CC(C)C)CN3CCC[C@@H]3CN3C(=S)NC[C@@H]3Cc3ccc(O)cc3)C[C@@H]2CC(C)C)cc1 | 17.1%
22 | CC(CNS(=O)(=O)c1ccc(Br)cc1)CN(C)C (stereo not drawn) | 0.0488%

Row | SMILES | inhibition
23 | O=C(CN1CCN(S(=O)(=O)c2ccc(Cl)s2)CC1)NCc1ccc(Cl)cc1 | 15.5%
24 | COc1ccc(OC)c(Cc2cnc3nc(N)nc(N)c3c2C)c1 | -1.26%
25 | CCCc1cc(=O)oc2cc(OCC(=O)Nc3ccc(CN4CCOCC4)cc3)c(Cl)cc12 | -0.759%
26 | Cc1ccc(-n2ncc3c2ncn2nc(-c4ccco4)nc32)c(C)c1 | -1.3%
27 | COc1cc2c(cc1NC(=O)CN1CCN(S(=O)(=O)c3ccc(F)cc3)CC1)oc1ccccc12 | 3.04%
28 | COc1ccc([C@H]2CC(=O)C=C(/C=C/c3ccccc3)C2)cc1 | 34.9%
29 | Cc1nc2ccc(S(=O)(=O)NCC(=O)O)cc2s1 | -11.4%
30 | CC1(C)OC(=O)C2=C(C[C@@H](C3CCCC3)O[C@@H]2c2ccc(Cl)cc2)O1 | -3.37%
31 | Cc1ccc(C(=O)NCC(=O)OCC(=O)NC2CCCCCCC2)cc1 | -2.06%
32 | CCCCNC(=S)N/N=C1\CCCCc2ccccc21 | 6.96%
33 | Cc1ccc(NS(=O)(=O)c2ccc3c(c2)NC(=O)CO3)cc1 | -3%
34 | Cc1cccc(NC(=O)CN2CCN(CC(=O)NCC3(N4CCCCC4)CCCCC3)CC2)c1C | -3.14%
35 | O=C(CNC(=O)c1ccccc1Br)NCCSc1ccc(Br)cc1 | 22%
36 | O=C1C=C(c2cc(C(F)(F)F)cc(C(F)(F)F)c2)C[C@@H](c2ccc3c(c2)OCO3)C1 | 14%
37 | COc1ccc(N(CC(=O)NCCSCc2cccc(Cl)c2)S(C)(=O)=O)cc1 | -2.19%
38 | Cc1c(Br)ccc(NC(=O)COc2ccccc2C(N)=O)c1C | -2.44%
39 | Cc1cc(Cl)c2oc(C(=O)N3CCC(O)(c4ccccc4)CC3)c(C)c2c1 | 73.4% (active)
40 | CCOc1ccc(CCNC(=O)C(CC)n2nc(C)n3c(cc4sccc43)c2=O)cc1OCC (stereo not drawn) | 0.672%
41 | Cc1cccc(C)c1-n1nnnc1C(CCc1ccccc1)N1CCN(C/C=C/c2ccccc2)CC1 (stereo not drawn) | 39.8% (active)
42 | CCN(CC(=O)NCc1cccs1)C(=O)c1ccccc1F | 0.894%
43 | COc1ccc(-c2cc(NC=O)c3ncc(-c4cccc(C(=O)N(C)C)c4)n3c2)c(OC)c1 | 52% (active)
